Many of the other results were omitted from the sample, so hits are more common in it than they were.
GIRK2 activator: GIRK2 channel activators by thallium flux | HEK293 GIRK2/NPY4 cells, thallium flux fluorescence | activation (% efficacy), % for hits at 37.5 µM | 34,000 tested, under 10 active | AID 1259324;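 active = primary screen hit, no activity in plain HEK293 cells, and in GIRK2-only cells above 5% efficacy rising with concentration; inactive = the rest, including fluorescent compounds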;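 note: efficacy is normalized control-subtracted fluorescence 15 s after thallium addition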
AMPAR-TARP mod: modulators of AMPA receptor GluA2-stargazin complexes; HEK293 GluA2+stargazin, membrane potential dye (FDSS), glutamate EC50; hits were called plate by plate, in both directions; calls only at 30 µM; hit rate 3.5% among 40,000;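 active = any of four per-well response measures lying three or more SD from its plate-wide compound average, in either direction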
Target sequence (O88602 whole entry, looked up): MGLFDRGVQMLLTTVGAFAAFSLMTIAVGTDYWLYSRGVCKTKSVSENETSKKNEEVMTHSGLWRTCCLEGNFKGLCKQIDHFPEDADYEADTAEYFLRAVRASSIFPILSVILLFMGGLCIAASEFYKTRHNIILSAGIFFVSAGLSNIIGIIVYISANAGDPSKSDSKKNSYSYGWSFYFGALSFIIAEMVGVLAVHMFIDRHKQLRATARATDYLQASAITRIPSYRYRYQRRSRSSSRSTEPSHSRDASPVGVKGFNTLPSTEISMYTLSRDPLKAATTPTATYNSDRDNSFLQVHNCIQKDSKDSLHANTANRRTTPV
Target sequence (P19491 whole entry, looked up): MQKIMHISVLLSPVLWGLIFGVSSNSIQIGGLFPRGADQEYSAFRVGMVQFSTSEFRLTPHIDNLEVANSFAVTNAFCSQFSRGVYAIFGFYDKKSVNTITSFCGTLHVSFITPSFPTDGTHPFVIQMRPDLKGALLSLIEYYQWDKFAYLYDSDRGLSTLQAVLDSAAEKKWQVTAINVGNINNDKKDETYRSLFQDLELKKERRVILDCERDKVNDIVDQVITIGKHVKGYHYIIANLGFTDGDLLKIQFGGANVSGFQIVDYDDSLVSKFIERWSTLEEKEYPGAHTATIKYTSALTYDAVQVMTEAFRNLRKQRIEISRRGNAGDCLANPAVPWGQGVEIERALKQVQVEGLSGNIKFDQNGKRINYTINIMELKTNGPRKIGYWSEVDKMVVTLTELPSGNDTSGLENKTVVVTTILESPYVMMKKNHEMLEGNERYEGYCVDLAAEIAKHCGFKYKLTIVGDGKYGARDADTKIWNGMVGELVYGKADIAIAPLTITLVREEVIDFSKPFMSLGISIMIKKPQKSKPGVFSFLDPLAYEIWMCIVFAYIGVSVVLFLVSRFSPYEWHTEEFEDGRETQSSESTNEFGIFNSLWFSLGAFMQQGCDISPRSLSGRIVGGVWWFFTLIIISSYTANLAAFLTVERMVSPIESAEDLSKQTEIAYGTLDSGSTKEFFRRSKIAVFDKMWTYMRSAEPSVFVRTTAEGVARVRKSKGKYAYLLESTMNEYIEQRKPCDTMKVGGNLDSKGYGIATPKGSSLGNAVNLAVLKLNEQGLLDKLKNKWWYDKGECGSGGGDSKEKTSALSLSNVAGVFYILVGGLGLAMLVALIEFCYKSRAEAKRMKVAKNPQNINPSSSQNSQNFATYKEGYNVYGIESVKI
Starred values were filed as active, the others as inactive.

For COc1ccc(-c2noc(Cn3ccn4nc(-c5ccccc5)cc4c3=O)n2)cc1 the results were GIRK2 activator inactive.
Screening COc1ccccc1NC(=O)c1ccc(=O)n(Cc2cccc([N+](=O)[O-])c2)c1 returned GIRK2 activator inactive and AMPAR-TARP mod inactive.
For Cc1c(NC(=S)NC(=O)c2ccccc2Cl)c(=O)n(-c2ccccc2)n1C the results were GIRK2 activator inactive and AMPAR-TARP mod inactive.
O=C(NCC(c1ccsc1)N1CCCCCC1)c1c(F)cccc1Cl (configuration not stated) was read as GIRK2 activator inactive and AMPAR-TARP mod active.
Screening CC(O)CNc1nc2c(c(=O)[nH]c(=O)n2C)n1CC(O)COc1ccc(Cl)cc1 (configuration not stated) returned AMPAR-TARP mod inactive.
`Cn1nc(-c2ccc(F)cc2)cc1C(=O)NCc1n[nH]c(=O)c2ccccc12` gave GIRK2 activator inactive and AMPAR-TARP mod inactive.
`CCN1CCN(c2nc3c(c(=O)[nH]c(=O)n3C)n2CCCOc2ccccc2)CC1` gave AMPAR-TARP mod active.
COc1ccc(F)cc1S(=O)(=O)NCC1COC2(CCCCC2)O1 (configuration not stated) was read as GIRK2 activator inactive and AMPAR-TARP mod inactive.
`O=C(COc1ccccc1C1CC(c2ccccc2)=NN1C(=O)c1ccccc1)N1CCOCC1` (configuration not stated) gave AMPAR-TARP mod active.
`COc1ccc(C(=O)NCC(c2cccc(OC)c2)N2CCOCC2)cc1` (configuration not stated) gave GIRK2 activator inactive and AMPAR-TARP mod inactive.
`CCOC(=O)c1ccccc1NC(=O)CN1CCCN(Cc2cc(C)ccc2C)S1(=O)=O` gave GIRK2 activator inactive and AMPAR-TARP mod active.
`CC(c1ccccc1)n1c(C2CC(=O)N(C(C)(C)C)C2)nc2ccccc21` (configuration not stated) gave AMPAR-TARP mod active.
O=S(=O)(c1cccs1)N1CCN(Cc2nnnn2-c2ccc(Cl)cc2)CC1 was read as GIRK2 activator inactive and AMPAR-TARP mod inactive.
`CCCNC(=O)Cn1nc2c(c1NC(=O)CC1CCCC1)CSC2` gave GIRK2 activator inactive and AMPAR-TARP mod active.
O=C(Cc1ccc(NC(=O)C23CC4CC(CC(C4)C2)C3)cc1)NC1CC1 was read as GIRK2 activator inactive and AMPAR-TARP mod inactive.
For O=C(Nc1nnc(Cc2cccs2)o1)c1ccco1 the results were GIRK2 activator inactive and AMPAR-TARP mod inactive.
For COc1ccc(-c2noc(C3CCN(S(=O)(=O)c4ccc(Cl)cc4)CC3)n2)cc1 the results were GIRK2 activator inactive and AMPAR-TARP mod inactive.
For COc1ccc(S(=O)(=O)N2CCN(c3ccc(-c4ccncc4)nn3)CC2)cc1C the results were GIRK2 activator inactive and AMPAR-TARP mod active.
Screening COc1ccc(-c2nnc3ccc(OCCNC(=O)Nc4ccc(Cl)cc4)nn23)cc1 returned GIRK2 activator inactive and AMPAR-TARP mod inactive.
For O=C(COc1ccc(F)cc1F)NCCOc1cccc(C(F)(F)F)c1 the results were GIRK2 activator inactive and AMPAR-TARP mod inactive.
Cc1ccc(-n2c(=S)[nH]c3sc4c(c3c2=O)CCCC4)cc1C was read as AMPAR-TARP mod inactive.
CN(c1ccsc1C(=O)Nc1ccc(F)c(F)c1)S(=O)(=O)c1ccccc1 was read as GIRK2 activator inactive and AMPAR-TARP mod inactive.
COc1cc2cc(CNc3ccccc3)c(=O)n(CC(=O)Nc3ccc4c(c3)OCO4)c2cc1OC was read as AMPAR-TARP mod active.
C=CCN1CC(c2nc3ccccc3n2Cc2ccc(C(C)C)cc2)CC1=O (configuration not stated) was read as AMPAR-TARP mod inactive.
`COCCNS(=O)(=O)c1c(C)cc(C)c(N(C)S(=O)(=O)c2ccccc2)c1C` gave AMPAR-TARP mod inactive.
COc1ccc(/C=C/c2nc3ccccc3s2)cc1S(=O)(=O)N1CCCCC1 was read as AMPAR-TARP mod active.
Fc1cccc(Nc2nc(N3CCCCC3)c3[nH]cnc3n2)c1 was read as GIRK2 activator inactive and AMPAR-TARP mod inactive.
Screening CN(C)CCCN(C(=O)c1ccno1)c1nc2ccc(Cl)cc2s1 returned GIRK2 activator inactive.
Screening COC(=O)c1ccc(C(=O)NCC(O)c2ccc(C(F)(F)F)cc2)cc1 (configuration not stated) returned GIRK2 activator inactive.
For COc1ccc(NC(=O)Cn2c(C)cc(C)c(-c3nc(-c4ccc(Cl)cc4)no3)c2=O)cc1 the results were AMPAR-TARP mod inactive.
Screening COc1ccccc1NC(=O)N1CCN(c2cc(-n3ccnc3)nc(C)n2)CC1 returned GIRK2 activator inactive and AMPAR-TARP mod inactive.
Cc1cccc2sc(NC(=O)c3ccc(=O)n(Cc4ccc(Cl)cc4)c3)nc12 was read as GIRK2 activator inactive and AMPAR-TARP mod inactive.
For O=C(Nc1cc(Cl)cc(Cl)c1)c1ccc(N2CCCCS2(=O)=O)cc1 the results were GIRK2 activator inactive and AMPAR-TARP mod inactive.
COc1ccc(N2CCN(CCCn3c(C)c(C)n4c5c(=O)[nH]c(=O)n(C)c5nc34)CC2)cc1 was read as AMPAR-TARP mod active.
Cc1nc(NC(=O)c2cccc(Br)c2)sc1C was read as GIRK2 activator inactive and AMPAR-TARP mod active.
Screening O=C(NCCCO)C(=O)Nc1c2c(nn1-c1ccc(Cl)cc1)CSC2 returned GIRK2 activator inactive and AMPAR-TARP mod inactive.
Screening COc1ccc(CCC(=O)N2CCN(c3nccn3-c3cccc(Cl)c3)CC2)cc1 returned GIRK2 activator inactive and AMPAR-TARP mod inactive.
For Cc1ccc(C(=O)Nc2nnc(-c3cccs3)o2)cc1 the results were AMPAR-TARP mod inactive.
Cc1nc(Nc2ccc(NC(=O)Cc3ccc(Cl)cc3)cc2)cc(-n2cccn2)n1 was read as GIRK2 activator inactive and AMPAR-TARP mod inactive.
For COc1ccc(NC(=O)Cn2c(=O)n(C(C)C)c(=O)c3nscc32)cc1Cl the results were GIRK2 activator inactive and AMPAR-TARP mod inactive.
For CCCCN1CC(c2nc3ccccc3n2Cc2cccc(Cl)c2)CC1=O (configuration not stated) the results were AMPAR-TARP mod active.
Screening O=C(Cc1csc(SCC(=O)c2ccc3c(c2)OCO3)n1)NC1CC1 returned GIRK2 activator inactive.
`COc1nn(C)cc1C(=O)Nc1ccc2c(c1)N(C(=O)C1CC1)CC2` gave GIRK2 activator inactive and AMPAR-TARP mod active.
Screening O=C(Cc1ccc(Cl)cc1)N1CCN(c2ccc(Nc3ccccn3)nn2)CC1 returned GIRK2 activator inactive and AMPAR-TARP mod inactive.
Screening COc1ccccc1CNc1nc2ccccc2nc1NS(=O)(=O)c1ccccc1 returned AMPAR-TARP mod active.
`O=S(=O)(NCCOc1ccc(-c2ccc(F)cc2)nn1)c1ccc(Cl)cc1` gave GIRK2 activator inactive and AMPAR-TARP mod inactive.
Screening CN(C)C(CNC(=O)C1CCCCC1)c1cccs1 (configuration not stated) returned GIRK2 activator inactive and AMPAR-TARP mod inactive.
CC(C)CNc1oc(-c2ccc(S(=O)(=O)N(C)Cc3ccccc3)cc2)nc1C#N was read as GIRK2 activator inactive and AMPAR-TARP mod inactive.
Screening Cc1nn(-c2nc3ccccc3[nH]2)c(=O)c2ccccc12 returned AMPAR-TARP mod active.
For O=C(Nc1ccc2cn[nH]c2c1)c1ccc2nc[nH]c2c1 the results were GIRK2 activator inactive and AMPAR-TARP mod inactive.

Screening results (PubChem)
